# Source: PubChem
# ERG Ets-DNA blk: blocks human ERG Ets domain binding to DNA; fluorescence polarization, His-ERG Ets domain / labelled DNA; 370,000 tested, 0.028% active; AID 624246; P11308; Potency, µM (highest dose often 76.9 µM), for inactives: top-dose FP activity, negative = inhibition, hits mostly inhibitors; active means well fitted inhibition curve with a large enough effect in the polarisation, with a control signal flat; inconclusive means small, poorly fitted or top-dose-only effect, or effect the other way, or a change in a side signal; inactive means no such curve, though single readings can be large or run the other way; the % refers to the polarisation;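 further: polarization taken with two DNA probes labelled with fluorescein and Texas red; % of control where 0% means no effect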
# Target sequence (P11308 whole entry, looked up, the tested form may be a part): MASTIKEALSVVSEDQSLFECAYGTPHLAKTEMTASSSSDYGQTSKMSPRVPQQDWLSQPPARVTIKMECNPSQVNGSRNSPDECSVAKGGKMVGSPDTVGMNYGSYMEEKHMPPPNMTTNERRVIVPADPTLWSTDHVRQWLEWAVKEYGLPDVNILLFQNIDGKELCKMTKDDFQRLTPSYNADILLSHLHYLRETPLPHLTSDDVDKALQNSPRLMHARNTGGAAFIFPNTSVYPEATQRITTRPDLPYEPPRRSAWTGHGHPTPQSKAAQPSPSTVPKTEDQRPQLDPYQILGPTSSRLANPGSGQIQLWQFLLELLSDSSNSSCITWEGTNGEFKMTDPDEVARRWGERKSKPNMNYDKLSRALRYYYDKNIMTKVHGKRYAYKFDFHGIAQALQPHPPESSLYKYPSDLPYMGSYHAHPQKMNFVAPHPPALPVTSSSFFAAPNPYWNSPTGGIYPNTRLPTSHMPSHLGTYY
#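 His-tagged ERG Ets domain (1 uM in the protein solution; 300mM KCl, 50mM Tris-HCl, 1mM EDTA, 1mM DTT, pH 7.5) received compound, then a probe mix of 5 nM fluorescein-DNA and 100nM Texas-615-DNA. Fluorescence polarization was read for both dyes.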
# RECQ1 helicase: RECQ1 (human) helicase inhibition; Potency, µM (doses to about 57.3 µM), without a hit: at the highest dose activity, negative = inhibition, most hits filed as inhibitors; 240,000 tested, 0.54% active; RECQ1 DNA unwinding, red fluorescence kinetic read;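 further: plate controls were vehicle for no effect and no enzyme for full effect; nearly all actives have a fitted effect of over 30% in size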
#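 50 nM RECQ1T1 preincubated 15 min with compound in Tris pH 8.0 buffer with MgCl2, DTT, Tween-20 and 2.5 ug/ml poly(dI-dC); started with 200 nM TAMRA/BHQ-2 forked duplex and 2 mM ATP. Unwinding read as fluorescence (525/598 nm), two reads 2 h apart.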
# BLM helicase inh: blocks DNA unwinding by human BLM helicase; P54132; recombinant BLM DNA unwinding, fluorescence dequenching; Potency, µM (doses to about 56.1 µM), inactives show top-dose activity change, negative = inhibition, usual class: inhibitors; 350,000 tested, 0.2% active; AID 2528;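 further: plate controls were vehicle for no effect and no enzyme for full effect; nearly all actives have a fitted effect of over 35% in size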
# KAT2A inh: blocks human GCN5L2 histone acetyltransferase; 390,000 tested, 0.21% active; AID 504327; GCN5L2 HAT assay, ThioGlo1 CoA-SH fluorescence; Potency, µM (series often up to 58.9 µM), for inactives: at the top dose activity change, negative = inhibition, most hits filed as inhibitors; further: on the % scale 0 is the no-effect control and ±100 the full control effect
#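 ThioGlo1-coupled HAT assay: 20nM GCN5L2, 70uM acetyl-CoA, 75uM H3(1-25) peptide, pH 7.5. Fluorescence read at 340/540nm at start and after 20 min at room temperature.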
# WRN helicase inh: blocks human WRN helicase; WRN helicase unwinding, fluorescent forked duplex, kinetic; Potency, µM (series often up to 114 µM), for inactives: top-dose activity change, negative = inhibition, hits mostly inhibitors; 360,000 tested, 0.46% active; AID 651768; further: on the % scale 0 is the no-effect control and ±100 the full control effect; nearly all actives have a fitted effect of over 55% in size
#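 Kinetic fluorescence helicase assay: unwinding of a quenched forked DNA duplex (100 nM final) with 2 mM ATP final raises red fluorescence (525/598 nm). Compounds sat 15 min at room temperature with 20 nM WRN beforehand.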
# APE1 inh: inhibitors of human APE1 endonuclease; Potency, µM (titrated, usually from 65.8 µM), inactives show top-dose activity change, negative = inhibition, usual class: inhibitors; 350,000 tested, 0.35% active; AID 2517; recombinant APE1, TAMRA/BHQ-2 abasic DNA cleavage fluorescence; P27695;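 further: plate controls were vehicle for no effect and reference inhibitor for full effect; nearly all actives have a fitted effect of over 55% in size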
#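 Kinetic fluorescence read (525 ex/598 em nm, three reads 60 s apart) of AP-site incision; signal = third minus first read. Enzyme 0.75 nM, dual-labelled THF duplex 50 nM, compound preincubation 15 min RT.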
# An asterisk follows results filed as active; i = inactive; ? = inconclusive; · = no result given; ! = not active in a repeat; [ ] = remark or other dose. The list is not random: actives were taken first. Their share in the collection is about 0.88%. Unless noted, the call rests on the fitted dose curve; in most records, active means well fitted curve in the direction sought with a large enough effect; inconclusive means small, poorly fitted or top-dose-only effect, or another doubt; inactive means no such curve, though single readings can be large; an effect the other way counts as inactive or inconclusive. Potency means the concentration at half of the fitted maximal effect.
SMILES,ERG Ets-DNA blk,RECQ1 helicase,BLM helicase inh,KAT2A inh,WRN helicase inh,APE1 inh
COc1cccc2sc(NN)nc12,5%,i,-13%,-6%,?,-4%
COc1ccccc1NC(=O)C1=C(C)Nc2c(C(=O)Nc3cccc(C)c3)cnn2C1c1ccccc1C (centres undefined),-5%,·,-7%,28µM*,·,·
CC1(C)CC(=O)C(C(C2=C(O)CC(C)(C)CC2=O)c2ccc([N+](=O)[O-])cc2)C(=O)C1 (centres undefined),0%,-16%,-1%,-2%,-29%[57.1 µM],-4%
OC[C@@H]1CN(Cc2cccs2)C[C@H](n2cnc3c(NCc4ccco4)ncnc32)O1,·,·,·,·,6%,·
CCO[C@H]1OC(C(=O)N2CCN(Cc3ccc4c(c3)OCO4)CC2)=C[C@@H](c2cn(C(C)=O)c3ccccc23)[C@@H]1CCCO,3%,35µM*,-4%,-7%,-4%,10%
CC(=O)Nc1ccc(NC2=C/C(=N/S(=O)(=O)c3cccs3)c3ccccc3C2=O)cc1,7%,12%,22µM*,-4%,-9%,7%
O=C(CN1C(=O)c2cccc3cccc1c23)NCc1cccnc1,3%,-2%,2%,32µM*,2%,1%
Oc1ccc2c(c1)OC(c1ccc(O)c(O)c1)C(O)C2 (centres undefined),·,-11%,-3%,-2%,·,?
Cc1cccc(-n2ccnc2SCC(=O)Nc2cccc3ccccc23)c1,0%,·,-7%,-5%,·,·
CC(=O)c1cccc(NC(=O)Cn2nc(C)n3cccc3c2=O)c1,-7%,·,-2%,1%,·,·
N#CC1=C2SCN(C3CCCCC3)CN2C(=O)CC1c1ccc(Br)cc1 (centres undefined),2%,·,-3%,35µM*,·,·
C[C@@]12CC[C@@H]3c4ccc(O)cc4CC[C@H]3[C@H]1CC[C@H]2O,·,i,-7%[21.4 µM],8%[21.4 µM],·,4%[21 µM]
CCOc1ccc(NC(=O)CSc2nccn(-c3ccc4c(c3)OCCO4)c2=O)cc1,11%,·,·,-2%,-19%,13%
Cc1cc(CCC(=O)O)c(C)cc1CCC(=O)O,-15%,-1%,1%,-7%,-5%,1%
COC1=CC(=O)C(C2CC(=O)c3c(O)cc(O)cc3O2)=CC1=O (centres undefined),2%,·,·,·,28µM*,·
O=C(O)c1cc(N2C(=O)C=CC2=O)cc(N2C(=O)C=CC2=O)c1,-1%,·,·,·,8.9µM*,·
COc1cccc(-c2nnc(SCC(=O)NCc3ccc4c(c3)OCO4)n2Cc2ccco2)c1,-3%,-3%,-14%,40µM*,-9%,0%
CC1=C(C#N)C(=O)N(C2CCS(=O)(=O)C2)C(=O)/C1=C\c1ccco1 (centres undefined),·,3.2µM*,7.1µM*,?,·,1.6µM*
Cc1c(Cl)cnn1CC(=O)NC1C(=O)N2C(C(=O)O)=C(CSc3nnnn3C)CSC12 (centres undefined),-20%,i,0%,2%,-12%[11.6 µM],?
CC(C)(c1cc(Br)c(O)c(Br)c1)c1cc(Br)c(O)c(Br)c1,-1%,22µM*!,·,?,?,-3%
Cc1nc(-c2ccccc2)sc1-c1ccc(SCC(=O)Nc2ccccc2)nn1,5%,·,-5%,-14%,·,·
O=S(=O)(O)c1cc(I)c(O)c2ncccc12,·,·,30%,5.6µM*,·,·
C=C(C)C(=O)Nc1cccc(C2=NOC3(C2)C[C@@H](C(N)=O)N(C(=O)c2ccc(Cl)cc2)C3)c1 (some centres undefined),-3%,13µM*,-19%,4%,45µM*,?
NC(=O)c1cccnc1Oc1ccccc1,6%,-7%,-4%,-1%,-3%,2%
Oc1ccc(Cc2ccccc2)c2cccnc12,-4%,·,·,·,8%,·
Cc1cc(=O)oc2cc(O[C@@H]3O[C@H](CO)[C@@H](O)[C@H](O)[C@H]3O)ccc12,2%,·,-2%,-2%,7%,7%
CC(C)CCCCCCNC(=S)Nc1ccc(S(=O)(=O)N2CCOCC2)cc1,-11%,40µM*,-4%,-11%,-12%,?
